According to PubChem BioAssay (NCI):
This is part of a sample that, as a whole, favours compounds with a hit. Of some 79,000 tested, about 15% had one in any assay. Activity calls are given as the source filed them. Rule as the data show it: active = growth inhibition above about 70%; inactive = the rest.

Legend:
[1] = NCI Yeast Anticancer Drug Screen. Data for the rad50 strain (AID 155);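 also: 0% = growth of vehicle-only cultures of the same strain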; conditions: S. cerevisiae rad50 strain growth inhibition; at 50.0 µM; hits give high values
Summary of the method: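 A DNA repair-deficient yeast mutant serves as the test organism; compound-induced growth inhibition is calculated against vehicle-treated cells.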

[2] = NCI Yeast Anticancer Drug Screen. Data for the mec2-1 strain (AID 157); conditions: S. cerevisiae mec2-1 strain, at 50.0 µM, hits give high values
Summary of the method: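 Strain: mec2-1 (DNA repair/cell cycle alteration). Compound exposure, then growth measured; inhibition expressed relative to vehicle.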

[3] = NCI Yeast Anticancer Drug Screen. Data for the sgs1 mgt1 strain (AID 161);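 also: 0% = growth of cultures given vehicle only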; conditions: S. cerevisiae sgs1 mgt1 strain, at 50.0 µM, hits give high values
Summary of the method: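 Mutant yeast exposed to compound; growth scored against vehicle-only wells.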

[4] = NCI Yeast Anticancer Drug Screen. Data for the cln2 rad14 strain (AID 165);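 also: 0% = growth equal to vehicle treated cultures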; conditions: S. cerevisiae cln2 rad14 strain, at 50.0 µM, hits give high values
Summary of the method: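 Compounds are applied to the cln2 rad14 yeast strain, and growth is then compared with that of vehicle-treated cultures to give inhibition.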

[5] = NCI Yeast Anticancer Drug Screen. Data for the bub3 strain (AID 167); conditions: S. cerevisiae bub3 mutant strain, at 50.0 µM, hits give high values
Summary of the method: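 Inhibition values come from growth of compound-treated mutant yeast normalised to vehicle-treated controls.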

[6] = NCI Yeast Anticancer Drug Screen. Data for the mlh1 rad18 strain (AID 175); conditions: S. cerevisiae mlh1 rad18 strain growth inhibition; at 50.0 µM; hits give high values
Summary of the method: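 Read-out is yeast growth inhibition, calculated against vehicle-only controls. The compound was applied to a strain engineered with DNA damage repair alterations.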

Measured: growth inhibition

Cn1c(=O)c2snnc2n(C)c1=O
inactive: [1] -2.75% | [2] -2.65% | [3] -2.65% | [4] -9.5% | [5] 2.9% | [6] -16.6%

CC(Nc1ccc(Br)cc1[N+](=O)[O-])C(=O)O (configuration not stated)
inactive: [1] 22.1% | [2] 11.6% | [3] 58.2% | [4] 19.1% | [5] 30.8% | [6] 6.95%

Cn1c(CC(O)c2nc3ccccc3n2C)nc2ccccc21 (configuration not stated)
inactive: [1] -18.7% | [2] -18.6% | [3] -10.2% | [4] -8.75% | [5] -23.8% | [6] -33.5%

O=C(c1ccccc1)c1cc[n+]([O-])cc1
inactive: [1] -5.6% | [2] -11.8% | [3] -18% | [4] -16.9% | [5] -8.7% | [6] 12.7%

O=C1c2ccccc2C(=O)N1CC1CC(S(=O)(=O)c2ccccc2)=NO1 (configuration not stated)
inactive: [1] -1.8% | [2] -15.2% | [3] -0.4% | [4] -0.4% | [5] -7.6% | [6] 5%

CC(C)N(C(=O)C12C3C4C5C3C1(C(=O)N(C(C)C)C(C)C)C5C42)C(C)C (configuration not stated)
inactive: [1] 16.5% | [2] 17.4% | [3] 12.2% | [4] 1% | [5] 19.9% | [6] 14.4%

C[n+]1cccc(C(=O)O)c1
inactive: [1] 5.25% | [2] 2.75% | [3] 8.65% | [4] -9.05% | [5] 17.8% | [6] 10.1%

CCOC(=O)c1[nH]n(-c2ccccc2)c(=O)c1C=NC(C)=S
inactive: [1] -32.2% | [2] -25.6% | [3] -16.6% | [4] 7.1% | [5] -12% | [6] -18.9%

c1ccc(C2OCCO2)cc1
inactive: [1] 4.05% | [2] -15.2% | [3] -6.7% | [4] 6.6% | [5] -0.2% | [6] 10.4%

CC(=O)c1ccccc1
inactive: [1] 1.4% | [2] -12.9% | [3] -16.1% | [4] -5.7% | [5] -18.2% | [6] -23.8%

OC1(CCC2OCCO2)c2ccccc2-c2ccccc21
inactive: [1] -3.9% | [2] 7.05% | [3] 7.85% | [4] 25.4% | [5] 15.8% | [6] 2.85%

CN(C)CCCOC(=O)C(O)(Cc1ccccc1)C1CC1 (configuration not stated)
inactive: [1] 10.7% | [2] 15.4% | [3] 6.25% | [4] 5.35% | [5] 28.6% | [6] 15.1%

CC(C)(C)c1ccccc1OC(=O)Nc1ccc(F)cc1
inactive: [1] 3.65% | [2] 7.1% | [3] 7.4% | [4] -14.2% | [5] 19.1% | [6] -3.7%

Cc1cccc(NS(=O)(=O)c2ccc(Cl)cc2)c1C
active: [1] 98.5% | [2] 98.3% | [3] 98.2% | [4] 98.3% | [5] 98.4% | [6] 98.7%

CN(Cc1ccccc1)c1ccccn1
inactive: [1] -12.9% | [2] -21.8% | [3] -18.9% | [4] -2.05% | [5] -12.7% | [6] 8.85%

COc1cc2c(c3c1CCC(C)(C)O3)Cc1c(cc(OC)c(OC)c1CCC(C)(C)O)O2
inactive: [1] 41.8% | [2] -3.9% | [3] 3.6% | [4] 0.4% | [5] 3% | [6] 7.6%

N#CC1NCNC1N (configuration not stated)
inactive: [1] 0.2% | [2] 0.65% | [3] -6.6% | [4] 1.15% | [5] -1.25% | [6] -16.8%

CCCCCCCCCCCCCCCCCCn1cnc2c(=S)nc[nH]c21
inactive: [1] -37.5% | [2] -2.2% | [3] -0.75% | [4] -20.5% | [5] 0.5% | [6] -34.1%

Cc1c(Br)c(Br)nn1C(C)C(=O)N(C)C (configuration not stated)
inactive: [1] 1.75% | [2] 1.6% | [3] -4.55% | [4] -40.8% | [5] -31.8% | [6] 4.45%

Nc1nc(N)c(NC(=O)CCCO)c(=O)[nH]1
inactive: [1] -3.95% | [2] -2.35% | [3] -13.3% | [4] 6.8% | [5] -23.8% | [6] -53%

CCCCCCCC(CCCCCCC)C(=O)OCCO
inactive: [1] -7.4% | [2] -7.9% | [3] 3.7% | [4] -21.8% | [5] -4.95% | [6] -5.6%

O=C1c2ccccc2C(=O)N1CCc1ncc[nH]1
inactive: [1] 1.45% | [2] 17% | [3] 0.15% | [4] -23.9% | [5] 6.3% | [6] 2.9%

CCNCCN(CC)CC
inactive: [1] -12.7% | [2] -5.75% | [3] -21.1% | [4] 6.1% | [5] 0% | [6] -17.4%

OCc1nc2ccccc2[nH]1
inactive: [1] 5.6% | [2] -4.5% | [3] -3.55% | [4] -27.2% | [5] 14.1% | [6] 3.3%

CCCCNc1ncnc2c1cnn2-c1ccccc1
inactive: [1] 7% | [2] -1% | [3] 3.2% | [4] -26.9% | [5] -4.75% | [6] 0%

COc1ccc2ccc3c(OC(C)=O)ccc(CCN(C)C(C)=O)c3c2c1OC(C)=O
inactive: [1] 19.1% | [2] 25.9% | [3] 18.9% | [4] 31.5% | [5] 2.25% | [6] 4.85%

C#CCN
inactive: [1] 9.25% | [2] 2% | [3] 2.8% | [4] 3.75% | [5] 8.05% | [6] -12.7%

COc1ccc(C(O)(c2ccccc2)c2nccc3ccccc23)cc1 (configuration not stated)
inactive: [1] 6.6% | [2] 3.75% | [3] 30.4% | [4] 1.45% | [5] 10.3% | [6] -9.4%

CC(C)=CCSC(N)N
inactive: [1] 14.4% | [2] 21.1% | [3] 24.1% | [4] 9.35% | [5] 17.4% | [6] -1.7%

NC(CSCCSCCSCC(N)C(=O)O)C(=O)O (configuration not stated)
inactive: [1] -4.45% | [2] 0.1% | [3] 11.2% | [4] -9.05% | [5] -38.4% | [6] -4.5%

CN[C@H]1CCc2cc(OC)c(OC)c(OC)c2-c2ccc(O)c(=O)cc21
inactive: [1] 23.8% | [2] -9.45% | [3] 24.8% | [4] -43.5% | [5] 0.3% | [6] 29.7%

O/N=C1/CCCc2nonc21
inactive: [1] -18.6% | [2] -3.15% | [3] -0.3% | [4] 4.35% | [5] -8.2% | [6] -6.5%

NC(=O)c1cc([N+](=O)[O-])cnc1Sc1ncccn1
inactive: [1] 40.8% | [2] 14.9% | [3] 21.7% | [4] 18.2% | [5] 29.9% | [6] 44.6%

CC(C)=CCOc1cc(NC(=S)c2ccsc2C)ccc1Cl
inactive: [1] -40.6% | [2] -24.6% | [3] -34.1% | [4] -22.4% | [5] -19.1% | [6] -36.3%

COc1cccc(NC(=S)/C(=C(/[O-])c2ccc([N+](=O)[O-])cc2)[n+]2cccc3ccccc32)c1
inactive: [1] 26.1% | [2] 19.2% | [3] 22.1% | [4] 33.2% | [5] 28.2% | [6] 10.5%

O=c1oc2ccc(Br)cc2cc1CCS
inactive: [1] 9.9% | [2] 21.2% | [3] -4.7% | [4] 10.8% | [5] 9.55% | [6] -9.35%

O=C1NC(=O)C(=CN2C(=O)/C(=C/c3ccc(O)cc3)SC2=S)C(=O)N1
inactive: [1] -6.6% | [2] -5.7% | [3] 23.1% | [4] 9.15% | [5] 1.8% | [6] 14.7%

C[N+](C)(C)CCCCCc1c2nc(c(CCCCC[N+](C)(C)C)c3ccc([nH]3)c(CCCCC[N+](C)(C)C)c3ccc([nH]3)c(CCCCC[N+](C)(C)C)c3nc1C=C3)C=C2
inactive: [1] 19.6% | [2] 3.85% | [3] 10% | [4] 3.8% | [5] 26.4%
active: [6] 85.2%

CCCCOC(=O)C1CSSCC(NC(C)=O)C(=O)N1 (configuration not stated)
inactive: [1] -2.05% | [2] -7.35% | [3] 1.5% | [4] -16.5% | [5] -7.2% | [6] -6.95%

CN(C)c1ccc(C(=Cc2ccccc2)c2ccc(N(C)C)cc2)cc1
inactive: [1] -0.9% | [2] 18.3% | [3] -2.8% | [4] -63.6% | [5] 0.8% | [6] 5.5%

O=C1C=C(C2OC(CI)C(O)C2O)C(=O)N1 (configuration not stated)
inactive: [1] -0.45% | [2] 23.1% | [3] 11.5% | [4] -14.4% | [5] 23.2% | [6] -2.05%

O=C(Nc1ccccc1)c1cccnc1
inactive: [1] -4% | [2] -18.4% | [3] -0.2% | [4] -13.9% | [5] -2.75% | [6] -2.65%
